The structures appear in SMILES notation. This is part of a sample that, as a whole, favours compounds with a hit. Of some 79,000 tested, about 15% had one in any assay. A number with no mark means an inactive call. Active and inactive are the calls of the source. No stated cut-off is given here; in the data, active means growth inhibition above about 70%; inactive means the rest.

Experiment [1] in a line: NCI Yeast Anticancer Drug Screen. Data for the rad50 strain (AID 155).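 Further: 0% = growth of vehicle-only cultures of the same strain.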 The note with it: S. cerevisiae rad50 strain growth inhibition, hits give high values. In outline: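 DNA repair mutant yeast, compound exposure, growth read-out; inhibition is taken relative to vehicle.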
A short description of experiment [2]: NCI Yeast Anticancer Drug Screen. Data for the mec2-1 strain (AID 157). The note with it: S. cerevisiae mec2-1 strain, hits give high values. In outline: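 Readout is yeast growth inhibition, normalised to vehicle-treated controls, in the mec2-1 strain exposed to compound.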
Experiment [3] can be described thus: NCI Yeast Anticancer Drug Screen. Data for the cln2 rad14 strain (AID 165).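 Further: 0% = growth equal to vehicle treated cultures.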 The note with it: S. cerevisiae cln2 rad14 strain, hits give high values. In outline:
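Relative to vehicle controls, growth inhibition of compound-treated cln2 rad14 yeast was recorded.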

Experiment [4] can be described thus: NCI Yeast Anticancer Drug Screen. Data for the bub3 strain (AID 167). The note with it: S. cerevisiae bub3 mutant strain, hits give high values. In outline:
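In this screen, a yeast mutant lacking normal mitotic checkpoint function is challenged with compound. Relative growth versus vehicle gives the inhibition value.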

A short description of experiment [5]: NCI Yeast Anticancer Drug Screen. Data for the mlh1 rad18 strain (AID 175). The note with it: S. cerevisiae mlh1 rad18 strain growth inhibition, hits give high values. In outline: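 Test agents were incubated with a yeast strain of defined genotype (DNA damage repair defect). Inhibition of growth was derived by comparison with vehicle-exposed cultures.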
A short description of experiment [6]: NCI Yeast Anticancer Drug Screen. Data for the sgs1 mgt1 strain (AID 161).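 Further: 0% = growth of cultures given vehicle only.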 The note with it: S. cerevisiae sgs1 mgt1 strain, hits give high values. Put shortly:
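Growth of a repair-deficient yeast mutant was monitored after compound treatment and expressed as inhibition relative to vehicle-treated cultures.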

Where [7] appears, read: at 5.0 µM (retest, dose inferred, filed as 0.5).
The mark [8] stands for this setting: at 50.0 µM (retest, dose inferred, filed as 5.0).

As for `CC/C(=C/c1ccc(OC)cc1OC)[N+](=O)[O-]`, the growth inhibition was 66% in experiment [1] (setting [7]); 99% (active) in experiment [1] (setting [8]); 99.4% (active) in experiment [1] (at 50.0 µM); 48% in experiment [2] (setting [7]); 100% (active) in experiment [2] (setting [8]); 99.7% (active) in experiment [2] (at 50.0 µM). Besides, the growth inhibition is 22% in experiment [3] (setting [7]); 99% (active) in experiment [3] (setting [8]); 99.3% (active) in experiment [3] (at 50.0 µM); 44% in experiment [4] (setting [7]); 99% (active) in experiment [4] (setting [8]); 99.5% (active) in experiment [4] (at 50.0 µM). Also, the growth inhibition in experiment [5] (setting [7]) is 39%; in experiment [5] (setting [8]), 99% (active); in experiment [5] (at 50.0 µM), 99.2% (active).
Turning to `O=C(O)CN1CCN(CC(=O)O)CC(=O)[O][Hg][O]C(=O)C1`, the growth inhibition was 100% (active) in experiment [1] (setting [7]); 99% (active) in experiment [1] (setting [8]); 99.3% (active) in experiment [1] (at 50.0 µM); 100% (active) in experiment [2] (setting [7]); 100% (active) in experiment [2] (setting [8]); 99.4% (active) in experiment [2] (at 50.0 µM). The growth inhibition is 99% (active) in experiment [6] (setting [7]); 99% (active) in experiment [6] (setting [8]); 99.5% (active) in experiment [6] (at 50.0 µM); 99% (active) in experiment [3] (setting [7]); 99% (active) in experiment [3] (setting [8]); 98.3% (active) in experiment [3] (at 50.0 µM). The values for the growth inhibition in experiment [5] (setting [7]), in experiment [5] (setting [8]) and in experiment [5] (at 50.0 µM) were 99% (active), 99% (active) and 99.2% (active), respectively.
As for `O=C1C=C(N2CC2)C(=O)C(N2CC2)=C1N1CC1`, the growth inhibition was 97% (active) in experiment [1] (setting [7]); 98% (active) in experiment [1] (setting [8]); 99.2% (active) in experiment [1] (at 50.0 µM); 98% (active) in experiment [2] (setting [7]); 99% (active) in experiment [2] (setting [8]); 99.2% (active) in experiment [2] (at 50.0 µM). The growth inhibition was 97% (active) in experiment [6] (setting [7]); 98% (active) in experiment [6] (setting [8]); 98.8% (active) in experiment [6] (at 50.0 µM); 97% (active) in experiment [4] (setting [7]); 97% (active) in experiment [4] (setting [8]); 99.2% (active) in experiment [4] (at 50.0 µM). The growth inhibition is 98% (active) in experiment [5] (setting [7]), 98% (active) in experiment [5] (setting [8]) and 99% (active) in experiment [5] (at 50.0 µM).
`O=C([CH-]C(=O)c1ccccc1)c1ccccc1.O=C([CH-]C(=O)c1ccccc1)c1ccccc1.O=C([CH-]C(=O)c1ccccc1)c1ccccc1.[Cl-].[Hf+4]`: the growth inhibition in experiment [1] (setting [7]) was 38%; in experiment [1] (setting [8]), 95% (active); in experiment [1] (at 50.0 µM) it was 88% (active); in experiment [2] (setting [7]) it was 37%; in experiment [2] (setting [8]), 96% (active); in experiment [2] (at 50.0 µM), 90.2% (active). Moreover, the growth inhibition in experiment [6] (setting [7]) was 50%; in experiment [6] (setting [8]), 95% (active); in experiment [6] (at 50.0 µM) it was 91.8% (active); in experiment [4] (setting [7]), 64%; in experiment [4] (setting [8]), 95% (active); in experiment [4] (at 50.0 µM) it was 90.8% (active). Also, the results for the growth inhibition in experiment [5] (setting [7]), in experiment [5] (setting [8]) and in experiment [5] (at 50.0 µM) were 46%, 94% (active) and 87.9% (active), respectively.
With `C(=P(c1ccccc1)(c1ccccc1)c1ccccc1)[P+](c1ccccc1)(c1ccccc1)c1ccccc1.[Cl][Fe]([Cl])([Cl])[Br]`, the growth inhibition in experiment [1] (setting [7]) was 98% (active); in experiment [1] (setting [8]) it was 99% (active); in experiment [1] (at 50.0 µM), 99.5% (active); in experiment [2] (setting [7]), 98% (active); in experiment [2] (setting [8]), 99% (active); in experiment [2] (at 50.0 µM) it was 99.5% (active). For the same compound, the growth inhibition in experiment [6] (setting [7]) is 99% (active); in experiment [6] (setting [8]) it was 99% (active); in experiment [6] (at 50.0 µM), 99.5% (active); in experiment [3] (setting [7]) it was 98% (active); in experiment [3] (setting [8]), 99% (active); in experiment [3] (at 50.0 µM), 99.2% (active). Besides, the growth inhibition in experiment [5] (setting [7]) was 99% (active); in experiment [5] (setting [8]), 99% (active); in experiment [5] (at 50.0 µM), 99.4% (active).
On to `CN(C=O)NC(=O)N(CCCl)N=O`, for which the growth inhibition in experiment [1] (setting [7]) was 19%; in experiment [1] (setting [8]), 21%; in experiment [1] (at 50.0 µM) it was 55.2%; in experiment [2] (setting [7]) it was 13%; in experiment [2] (setting [8]) it was 1%; in experiment [2] (at 50.0 µM), 62.5%. Moreover, the growth inhibition in experiment [6] (setting [7]) was 22%; in experiment [6] (setting [8]), 21%; in experiment [6] (at 50.0 µM), -13.2%; in experiment [3] (setting [7]), 23%; in experiment [3] (setting [8]) it was 16%; in experiment [3] (at 50.0 µM) it was 11.2%. Besides, the growth inhibition is 16% in experiment [5] (setting [7]), 23% in experiment [5] (setting [8]) and -11.4% in experiment [5] (at 50.0 µM).
On to `COc1cc2c(c3c[n+](C)c4c5cc6c(cc5ccc4c13)OCO6)OCO2`, for which the growth inhibition in experiment [1] (setting [7]) was 98% (active); in experiment [1] (setting [8]), 98% (active); in experiment [1] (at 50.0 µM) it was 92.2% (active); in experiment [2] (setting [7]), 99% (active); in experiment [2] (setting [8]), 99% (active); in experiment [2] (at 50.0 µM), 94.8% (active). Also, the growth inhibition is 99% (active) in experiment [6] (setting [7]); 98% (active) in experiment [6] (setting [8]); 93.7% (active) in experiment [6] (at 50.0 µM); 98% (active) in experiment [3] (setting [7]); 98% (active) in experiment [3] (setting [8]); 92.2% (active) in experiment [3] (at 50.0 µM). Further, the growth inhibition is 99% (active) in experiment [5] (setting [7]), 98% (active) in experiment [5] (setting [8]) and 92.8% (active) in experiment [5] (at 50.0 µM).
For the compound `CC[C@@H]1C(=O)OC[C@@H]1Cc1cncn1C`, the growth inhibition is -3% in experiment [1] (setting [7]); -8% in experiment [1] (setting [8]); -4.1% in experiment [1] (at 50.0 µM); 18% in experiment [2] (setting [7]); -4% in experiment [2] (setting [8]); -35.8% in experiment [2] (at 50.0 µM). Also, the growth inhibition in experiment [6] (setting [7]) is 7%; in experiment [6] (setting [8]) it was -18%; in experiment [6] (at 50.0 µM), -20.9%; in experiment [4] (setting [7]), -11%; in experiment [4] (setting [8]) it was -4%; in experiment [4] (at 50.0 µM), -19.1%. Also, the values for the growth inhibition in experiment [5] (setting [7]), in experiment [5] (setting [8]) and in experiment [5] (at 50.0 µM) were -7%, -1% and -9.2%, respectively.
As to `CCC[CH2][Sn]([CH2]CCC)([CH2]CCC)[O]C(=O)C(OC)c1ccccc1` (centres undefined), the growth inhibition was 100% (active) in experiment [1] (setting [7]); 100% (active) in experiment [1] (setting [8]); 90.5% (active) in experiment [1] (at 50.0 µM); 100% (active) in experiment [2] (setting [7]); 100% (active) in experiment [2] (setting [8]); 91.3% (active) in experiment [2] (at 50.0 µM). For the same compound, the growth inhibition in experiment [6] (setting [7]) is 99% (active); in experiment [6] (setting [8]) it was 99% (active); in experiment [6] (at 50.0 µM), 91% (active); in experiment [4] (setting [7]), 99% (active); in experiment [4] (setting [8]), 99% (active); in experiment [4] (at 50.0 µM) it was 88.7% (active). For the same compound, the growth inhibition is 100% (active) in experiment [5] (setting [7]), 100% (active) in experiment [5] (setting [8]) and 89.4% (active) in experiment [5] (at 50.0 µM).
On to `CC(Cc1ccc2c(c1)OCO2)NN` (centres undefined), for which the growth inhibition in experiment [1] (setting [7]) was -2%; in experiment [1] (setting [8]), 37%; in experiment [2] (setting [7]), -5%; in experiment [2] (setting [8]), 6%; in experiment [6] (setting [7]), -2%; in experiment [6] (setting [8]), 59%. Besides, the growth inhibition in experiment [3] (setting [7]) was -5%; in experiment [3] (setting [8]) it was -8%; in experiment [4] (setting [7]) it was 2%; in experiment [4] (setting [8]), 34%; in experiment [5] (setting [7]), -20%; in experiment [5] (setting [8]) it was 16%.
Consider `O=C(CBr)c1ccncc1`, for which the growth inhibition in experiment [1] (setting [7]) is 99% (active); in experiment [1] (setting [8]), 99% (active); in experiment [2] (setting [7]) it was 100% (active); in experiment [2] (setting [8]) it was 100% (active); in experiment [6] (setting [7]), 100% (active); in experiment [6] (setting [8]) it was 99% (active). Besides, the growth inhibition in experiment [3] (setting [7]) is 99% (active); in experiment [3] (setting [8]) it was 99% (active); in experiment [4] (setting [7]), 100% (active); in experiment [4] (setting [8]), 99% (active); in experiment [5] (setting [7]), 95% (active); in experiment [5] (setting [8]) it was 98% (active).
Take `CN1C(=O)C(C)(C2=CCCCC2)C(=O)NC1=S` (centres undefined): the growth inhibition in experiment [1] (at 50.0 µM) is 1.55%; in experiment [2] (at 50.0 µM), 1.65%; in experiment [6] (at 50.0 µM) it was 11.8%; in experiment [3] (at 50.0 µM), -17.4%; in experiment [4] (at 50.0 µM) it was -1.9%.

Values taken from PubChem BioAssay (NCI).
